According to PubChem BioAssay (NCATS):
Results filed as inconclusive are left out. Activity calls are given as the source filed them. Calls come from the whole dose curve; as a rule, active = well fitted curve in the direction sought with a large enough effect; inconclusive = small, poorly fitted or top-dose-only effect, or another doubt; inactive = no such curve, though single readings can be large; an effect the other way counts as inactive or inconclusive.

Legend:
[1] = qHTS for ATAD5 Antagonist screened against the NCATS CANVASS Library (AID 1347370);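 note: HEK293T cells carrying an ATAD5 luciferase reporter co-treated with 10 µM 5-fluorouridine; series mostly up to about 46 µM; nearly all actives have a fitted effect of over 65% in size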
Method in brief: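 HEK293T cells with stably integrated ATAD5-luciferase reporter, 2000/well, 5 h attachment; compounds plus 10 µM 5-fluorouridine, 16 h at 37 °C. Luciferase luminescence read, with CellTiter-Fluor viability read first.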

[2] = J3T Cancer Cell Toxicity qHTS against the NCATS CANVASS Library (AID 1347371);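 note: J3T is a canine glioma cancer cell line seeded at 500 cells per well; series mostly up to about 46 µM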
Method in brief: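 J3T dog glioma cells, 500 per well, treated 72 h at 37C with compounds (11-point qHTS); viability from ATP content by CellTiterGlo luminescence; bortezomib titration as control.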

[3] = target: Nuclear receptor subfamily 1 group I member 3 (Homo sapiens) (UniProt Q14994); assay: qHTS for Constitutive Androstane Receptor (CAR) Antagonist screened against the NCATS CANVASS Library (AID 1347372);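 note: cells stimulated with 50 nM CITCO agonist so inhibition reflects antagonism; series mostly up to about 46 µM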
Nuclear receptor subfamily 1 group I member 3 (Homo sapiens), sequence (Q14994 whole entry, looked up): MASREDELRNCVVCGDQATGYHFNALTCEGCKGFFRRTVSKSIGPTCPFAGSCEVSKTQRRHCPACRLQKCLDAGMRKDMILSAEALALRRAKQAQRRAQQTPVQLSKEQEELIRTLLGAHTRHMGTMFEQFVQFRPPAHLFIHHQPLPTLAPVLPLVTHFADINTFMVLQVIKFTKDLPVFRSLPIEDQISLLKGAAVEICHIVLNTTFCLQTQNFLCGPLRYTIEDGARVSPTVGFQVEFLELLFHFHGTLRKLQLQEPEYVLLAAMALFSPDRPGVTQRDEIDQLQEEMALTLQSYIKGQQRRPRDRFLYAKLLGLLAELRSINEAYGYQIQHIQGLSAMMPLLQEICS
Method in brief: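 HepG2 cells stably carrying hCAR and CYP2B6-2.2kb luciferase reporter, 2500 cells/well, compound with 50 nM CITCO agonist for 24hr at 37C. ONE-Glo luminescence measured CAR activity; CellTiter-Fluor read viability.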

[4] = target: Nuclear receptor subfamily 1 group I member 3 (Homo sapiens) (UniProt Q14994); assay: qHTS for Constitutive Androstane Receptor (CAR) Agonist screened against the NCATS CANVASS Library (AID 1347373);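 note: every well also contained 1.5 µM PK11195 alongside the test compound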
Method in brief: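 HepG2 cells stably carrying hCAR and a CYP2B6-2.2kb luciferase reporter, treated 24hr at 37C with compounds plus 1.5uM PK11195; activation by ONE-Glo luminescence, viability by CellTiter-Fluor.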

[5] = 10-beta competent E. coli microbial cell viability qHTS against the NCATS CANVASS Library (AID 1347376); note: series mostly up to about 46 µM
Method in brief: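 10-beta competent E. coli (0.2 OD) were exposed overnight at 37C to compounds in an 11-point series. Viability was read as ATP-dependent BacTiter-Glo luminescence after 20 min at room temperature.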

[6] = qHTS for H2AX Agonists against the NCATS CANVASS Library (AID 1347378);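 note: phospho-H2AX S139 level in CHO-K1 lysates by TR-FRET emission ratio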
Method in brief: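 Following overnight seeding, CHO-K1 cells are incubated with a concentration series of compound for 3 hr at 37C (final DMSO 0.76%). Cells are then lysed, detection antibodies added, and emission ratio 665/620 nm recorded after 24 hr at room temperature.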

[7] = qHTS for Inflammasome Signaling Inhibitors: IL-1-beta AlphaLISA screen against the NCATS CANVASS Library (AID 1347379);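 note: human THP-1 cells primed with LPS then triggered with ATP; secreted IL-1B measured as AlphaLISA emission at 615 nm; lower signal means less IL-1B release which is the wanted effect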
Method in brief: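 THP-1 cells pretreated 1 hr with compound (up to 57.5 uM final), then stimulated with LPS (250 ng/mL final) and ATP (1.25 mM final). Secreted IL-1B measured by AlphaLISA after 16 hr; glyburide as positive control.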

[8] = qHTS for Antimalaria activity screened against the NCATS CANVASS Library (AID 1347380);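 note: Plasmodium falciparum strain Dd2 asexual parasites grown in red blood cells; series mostly up to about 29 µM; nearly all actives have a fitted effect of over 40% in size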
Method in brief: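 Red blood cells infected with P. falciparum Dd2 (2.5% hematocrit final, 0.3% parasitemia) were exposed to compounds in an 11-point qHTS series for 72 hr at 37C under 5% O2 and 5% CO2. Lysis buffer with SYBR Green was then added for 18 hr, and fluorescence was read at 485/535 nm.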

[9] = Inflammasome Signaling qHTS Counterscreen: IL-1-beta AlphaLISA counterscreen against the NCATS CANVASS Library (AID 1347381);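 note: cell-free check with purified IL-1β in medium and no THP-1 cells; series mostly up to about 57 µM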
Method in brief: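 Cell-free interference check: compounds added to medium spiked with 4 pg purified IL-1β. Anti-IL-1β acceptor beads (6 ug/mL) with 0.6 nM biotinylated antibody added for 1 h at RT, then streptavidin donor beads (24 ug/mL) for 30 min in the dark. AlphaLISA read at 680/615 nm.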

[10] = Cytotoxicity qHTS for assessment of Hepg2 cells membrane integrity screened against the NCATS CANVASS Library (AID 1347387)
Method in brief: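 HepG2 cells (2000/well) attached overnight, then exposed 5 hr at 37C to compounds in an 11-point series (0.59 nM - 46 uM final). LDH release from damaged membranes read fluorometrically (CytoTox-ONE; 560/590 nm) after 10 min at room temperature.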

[11] = qHTS assay for small molecule disruptors of mitochondrial membrane potential screened against the NCATS CANVASS Library (AID 1347389); note: series mostly up to about 46 µM; nearly all actives have a fitted effect of over 60% in size
Method in brief: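 HepG2 cells (2,000/well) plated overnight, then exposed to compounds in 11-point qHTS series for 1 h at 37C before 30 min Mito-MPS dye; depolarization read as fall in red aggregate (590 nm) to green monomer (535 nm) fluorescence.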

[12] = Secretion counterscreen for inhibitors of the SERCaMP assay screened against the NCATS CANVASS Library (AID 1347390);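 note: light from luciferase secreted into medium read as a measure of general secretion; series mostly up to about 77 µM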
Method in brief: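 Counterscreen identifying compounds that disrupt secretion, using SH-SY5Y cells with a constitutively secreted Gaussia luciferase reporter. A 20 h compound exposure (top 77 uM) precedes luminescent detection with coelenterazine.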

[13] = qHTS for activators of Nrf2/ARE signaling pathway screened against the NCATS CANVASS Library (AID 1347391); note: nearly all actives have a fitted effect of over 60% in size
Method in brief: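 ARE-bla HepG2 beta-lactamase reporter cells exposed to compounds for 16 h at 37C; CCF4 substrate 2 h, fluorescence at ex 405 nm, em 460/530 nm. Viability by CellTiter-Glo luminescence.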

[14] = qHTS for activators of dead-cell proteases activity screened against the NCATS CANVASS Library (AID 1347392);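 note: luminescence from protease leaking out of membrane-damaged cells cleaving impermeant substrate; rising signal means more cytotoxicity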
Method in brief: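 HepG2 cells, 2000/well, attached 18 h at 37C, then exposed to compounds (11-point qHTS) for 5 h. Dead-cell protease release read as luminescence from cell-impermeant AAF-aminoluciferin substrate after 15 min at room temperature.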

[15] = qHTS for inhibitors of ER calcium dysfunction: SERCaMP assay screened against the NCATS CANVASS Library (AID 1347393);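 note: series mostly up to about 77 µM; lower secreted reporter signal means inhibitor of ER calcium depletion; nearly all actives have a fitted effect of over 40% in size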
Method in brief: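 SH-SY5Y GLuc-SERCaMP, 1000 cells/well, 4 h attach; cpd 16 h, 37C/5% CO2; thapsigargin (added as 6x 600 nM) 4 h; coelenterazine; luminescence. Reduced reporter release = ER Ca stabilization.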

[16] = Vero-766 cells viability qHTS against the NCATS CANVASS Library: Counterscreen for Zika virus inhibition assay (AID 1347394); note: series mostly up to about 46 µM; nearly all actives have a fitted effect of over 60% in size
Method in brief: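 This cytotoxicity counterscreen uses African green monkey Vero 766 cells in the absence of Zika virus. Compounds are incubated with cells for 72 h, and ATP-based luminescence reports viability.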

[17] = qHTS for inhibitors of Wild type Zika virus screened against the NCATS CANVASS Library (AID 1347396);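 note: ATP luminescence of surviving cells so rescue from viral cell killing; series mostly up to about 46 µM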
Method in brief: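 Using ATP-based luminescence (CellTiter Glo), this screen scores rescue of Vero 766 cells from wild-type Zika killing at 72 h post-infection. Compounds are tested in a concentration series.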

[18] = Viability qHTS for inhibitors of the SERCaMP assay screened against the NCATS CANVASS Library (AID 1347400); note: series mostly up to about 92 µM; nearly all actives have a fitted effect of over 70% in size
Method in brief: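 SH-SY5Y-GLuc SERCaMP MJH297-derived cells, 1000/well, plated 4 h, then exposed to compounds in an 11-point qHTS series for 48 h at 37C. Viability read as CellTiter-Glo luminescence.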

[19] = Redox Reaction Profiling qHTS: Assay Interference Panel against the NCATS CANVASS Library (AID 1347401)
Method in brief: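 Compounds in 11-point series incubated with 5 uM resazurin and 200 uM DTT in 50 mM HEPES pH 7.3, 50 mM NaCl. Resorufin fluorescence (Ex 525/Em 598) read before and after 15 min in the dark.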

Measured: outcome

CN1CCC[C@@H]1c1cccnc1
inactive: all assays above
